According to PubChem BioAssay AID1578 (Sanford-Burnham Center for Chemical Genomics, 2009):
About 3,000 (1%) of roughly 290,000 compounds were called active. The sample as a whole holds a higher share of actives than the screen did. A number with no mark means an inactive call. No stated cut-off is given here; in the data, active means inhibition mostly above about 36% (no sharp cut-off); inactive means mostly below about 34%.

Experiment: inhibition of NOD1-driven NF-kB reporter – cell-based, luminescence, uHTS, primary screen (AID 1578);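 further: HEK-293T reporter cells stimulated with the NOD1 agonist gamma-tri-DAP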
Conditions: NOD1-driven NF-kB luciferase reporter cells, at 4 µM, stronger effect = higher value

Point of comparison: `Cc1cc(C)n2nc(N)c(N=Nc3ccc4c(c3)OCO4)c2n1`, inhibition 22.6%. Against it:
- CCOc1ccc(NC(=O)C2CC(=O)N(C)C(=Nc3ccc4c(c3)OCO4)S2)cc1 (centres undefined) — lower, -34.5%
- O=C(CS(=O)(=O)c1ccccc1)NCc1ccc(Cl)cc1 — lower, -44.4%
- CCc1ccc(C(=O)/C=C/Nc2ccc(S(=O)(=O)Nc3cnc4ccccc4n3)cc2)cc1 — lower, 4%
- c1ccc(CSc2nnc(Cc3ccccn3)o2)cc1 — lower, -32.5%
- CSC(=Nc1ccc(Cl)cc1)N[n+]1ccccc1 — lower, -6.8%
- NC(=Nc1ccc(Cl)cc1)c1ccccc1 — lower, -49%
- NC(=O)CCc1nc2cc(C(F)(F)F)ccc2n(Cc2ccccc2)c1=O — lower, -13%
- O=C(NCCCn1ccnc1)/C(=C/c1ccccc1)NC(=O)c1ccccc1 — higher, 32.8%
- O=C(COc1ccccc1Cl)NNC(=O)c1cc(S(=O)(=O)N2CCOCC2)ccc1N1CCCC1 — lower, -47.2%
- COc1ccc(O)c(C2(O)C(=O)c3ccccc3C2=O)c1 — lower, 0.1%
- CC(/C=C/c1ccccc1)=N/NC(=O)CNC(=O)c1ccc2c(c1)OCO2 — lower, 5.3%
- COCCCNC(=O)c1ccc2c(c1)OCO2 — lower, -16.8%
- O=C(CNC(=O)c1ccc2c(c1)OCO2)N/N=C/c1cccc([N+](=O)[O-])c1 — lower, -59.4%
- Cc1ccc(OCCNC(=O)c2ccc3c(c2)OCO3)cc1 — lower, -63.7%
- Cc1ccccc1C(=O)OCc1cnc(Cl)s1 — lower, -8.8%
- S=c1[nH]nc(C23CC4CC(CC(C4)C2)C3)n1Cc1ccco1 — lower, 1.2%
- CCOC(=O)/C=C/C(=O)OCC(=O)NC(c1ccccc1)c1ccccc1 — higher, 25.7%
- O=C(COC(=O)/C=C/C(=O)N1CCN(c2ccccc2)CC1)NCc1ccc(F)cc1 — lower, -5.2%
- Cc1ccc(NS(=O)(=O)c2c(C)[nH]c(C)c2C(=O)N2CCCCC2)cc1F — lower, -24.4%
- CCCCn1c(Oc2ccc(C(=O)OC)cc2)nc2c1c(=O)n(C)c(=O)n2C — lower, 9.2%
- O=C(CN1C(=O)CC(c2ccccc2)Sc2ccccc21)NCC1CCCO1 (centres undefined) — lower, -33.1%
- CCOC(=O)c1ccc(N2C(=O)c3n[nH]c(C)c3C2c2cccnc2)cc1 (centres undefined) — lower, 9.9%
- Cc1ccc(N2C(=O)c3n[nH]c(C)c3C2c2cccnc2)cc1 (centres undefined) — lower, -28.2%
- Nc1nc(CSCc2ccccc2)nc(N2CCOCC2)n1 — lower, 2%
- CC(=O)N/N=C(\C)CCc1ccccc1 — lower, -4.4%
- Cc1cc(=O)[nH]c(SC(C)C(=O)Nc2cccc3ccccc23)n1 (centres undefined) — lower, -23.2%
- CC1=C(C(=O)OCc2ccccc2)C(c2ccccc2Cl)NC(=O)N1CCCC(=O)O (centres undefined) — lower, 17.1%
- CC1=C(C(=O)OCc2ccccc2)C(c2cccc(Cl)c2Cl)NC(=O)N1CCCCCC(=O)O (centres undefined) — lower, 8.9%
- O=C(O)c1ccc(NC(=O)c2cccc(N3C(=O)C4C5CCC(C5)C4C3=O)c2)cc1 (centres undefined) — lower, -29.6%
- O=C(Nc1ccc(Br)cc1)c1cccc(N2C(=O)C3C4CCC(C4)C3C2=O)c1 (centres undefined) — lower, 11.1%
- O=C(NC(c1ccccc1)c1ccccc1)c1cccc(S(=O)(=O)NCc2ccccc2)c1 — lower, -4.9%
- COc1cc(/C=C2/CC/C(=C/c3ccc(O)c(OC)c3)C2=O)ccc1O — lower, 20.8%
- COc1ccc(/C=C2\CC/C(=C\c3ccc(OC)cc3OC)C2=O)c(OC)c1 — lower, -1.2%
- COc1ccc(/C=C2\CCC/C(=C\c3ccc(OC)c(OC)c3OC)C2=O)c(OC)c1OC — lower, -1%
- COc1cc(OC)c(OC)cc1/C=C1\CCC(C2CCCC2)C1=O (centres undefined) — lower, -28.9%
- COc1cc(/C=C2\COC/C(=C\c3ccc(O)c(OC)c3)C2=O)ccc1O — lower, 0%
- COc1cc(OC)c(OC)cc1/C=C1/Cc2ccccc2C1=O — lower, -5%
- COc1cccc(NC(=O)N2CCCC(C(=O)NCc3ccc(F)cc3)C2)c1 (centres undefined) — lower, -13.5%
- COc1cc(-c2c(-c3cccc(C)c3)oc3ccccc23)cc(OC)c1OC — lower, 4.2%
- O=C(N/N=C/c1c(O)n(Cc2ccccc2)c(=O)c2ccccc12)c1cccnc1 — lower, -5.8%
- Cc1nn(Cc2ccccc2)c(C)c1/C=N/NC(=O)c1cccnc1 — higher, 25.8%
- CC1CCN(C(=O)c2ccccc2NC(=O)c2cccc(S(=O)(=O)N3CCOCC3)c2)CC1 — lower, -2.3%
- COc1ccc(CN(C)C(=O)CCl)cc1 — lower, 10%
- CCOc1ccc(CN(C)C(=O)CCl)cc1 — lower, 10.8%
- O=C(NC1CC1)C1CCN(C2CCN(C(=O)/C=C/c3cccc(F)c3F)CC2)CC1 — lower, -10.9%
- CC1CN(S(=O)(=O)c2ccc(C(=O)Nc3ccc(S(=O)(=O)Nc4ncccn4)cc3)cc2)CC(C)O1 (centres undefined) — lower, -34.7%
- O=C(NCc1ccco1)c1c[nH]c2ccc(S(=O)(=O)N3CCOCC3)cc2c1=O — lower, -21.1%
- O=C(O)c1ccc2nc(-c3ccccc3)sc2c1 — higher, 26.5%
- Nc1ccc(-c2nc3ccc(N)cc3s2)cc1 — lower, -7.4%
- C[C@@H]1NC(=O)[C@H](CCC(=O)O)NC(=O)c2cc([N+](=O)[O-])cc(F)c2NCCC[C@@H](C(N)=O)NC1=O — lower, -18.8%
- O=c1c2[nH]c3ccc(F)cc3c2ncn1CCC1=CCCCC1 — lower, -0.7%
- c1ccc(CNc2nc(-c3cccs3)nc3ccccc23)nc1 — lower, -27.4%
- O=C(O)c1ccc(Nc2ncnc3scc(-c4ccccc4)c23)cc1 — lower, -63%
- CN(C)CCCNc1ncnc2scc(-c3ccccc3)c12 — lower, -40.3%
- Cc1csc2ncnc(NCCc3ccccn3)c12 — higher, 37%
- c1csc(-c2csc3ncnc(NCCCN4CCOCC4)c23)c1 — higher, 30.7%
- Cc1sc2ncnc(NCC3COc4ccccc4O3)c2c1C (centres undefined) — higher, 44.6%
- COc1ccc(-c2csc3ncnc(Nc4ccc(O)cc4)c23)cc1 — lower, 15.8%
- c1ccc2c(c1)OCC(CNc1ncnc3sccc13)O2 (centres undefined) — higher, 57.1%
- CC(=O)N(c1ccc(N(C(C)=O)S(=O)(=O)c2cccs2)cc1)S(=O)(=O)c1cccs1 — lower, 3%
- CSc1nnc2c3cc(F)ccc3n(Cc3ccccc3)c2n1 — lower, -1.5%
- CN(C)/C=C/C(=O)c1cnc(-c2ccccc2Cl)s1 — lower, -20.8%
- Cn1c(=O)oc2cc(S(=O)(=O)NCCC(=O)N3CCN(c4ccccc4)CC3)ccc21 — lower, -5.7%
- CCC(C)C(=O)Nc1cc(C(=O)OC)ccc1C(=O)OC (centres undefined) — lower, -11.8%
- CC1(C)CC(=O)c2cc(N=C/C(C(=O)c3ccccc3)=C(\O)c3ccccc3)c(=O)oc2C1 — lower, -21.7%
- Nc1nn(-c2ccccc2)c(N)c1N=Nc1ccc2c(c1)OCO2 — lower, -68.3%
- COc1cccc(CNC(C)(C)CO)c1OCc1ccc(Cl)cc1 — lower, -33%
- COc1ccc(CC(=O)NC2CCN(Cc3nnnn3C(C)(C)C)CC2)cc1OC — lower, -12.7%
- COc1ccc(/C=C/C(=O)N2CCN(c3ccccn3)CC2)cc1 — lower, -37.3%
- CCOC(=O)/C(C#N)=C\C1=C(N2CCOCC2)CC(C)(C)OC1 — lower, -33.6%
- CCOC(=O)C1=C(CC)Nc2ccccc2N=C1NC(=O)CCN1C(=O)C2CCCCC2C1=O (centres undefined) — lower, -14.8%
- N#CC1=C(S)N(c2ccc(F)cc2)C(c2ccco2)NC1=O (centres undefined) — lower, -47.2%
- Cc1ccc(N2C(S)=C(C#N)C(=O)NC2c2ccco2)cc1 (centres undefined) — lower, -33.2%
- CCC(=O)c1ccc(OCC(=O)NC2(C#N)CCCCC2)cc1 — lower, -14.9%
- COc1ccc(CCNC(=O)C(=O)NCC2OCCN2C(=O)c2ccc(Cl)cc2)cc1OC (centres undefined) — lower, -3.4%
- Cc1cc(C)c(C2C(C#N)=C(N)Oc3n[nH]c(C)c32)cc1CN1CCOCC1 (centres undefined) — lower, -16%
- COc1ccc(/C=N/Nc2nnc(Cc3ccc(OC)c(OC)c3)c(=O)[nH]2)cc1OC — lower, 4.2%
- COc1ccc(-c2nc3ccccn3c2NCc2ccc3c(c2)OCO3)cc1 — lower, -27.1%
- Cc1ccn2c(NCc3ccc4c(c3)OCO4)c(-c3ccc(O)cc3)nc2c1 — lower, 3.7%
- Cc1cccc(C)c1OCc1nnc(SCC(=O)Nc2ccc(N3CCOCC3)cc2)o1 — lower, 17.6%

For `[S-]C(=Nc1ccc(Cl)cc1)N[n+]1ccccc1`, the inhibition was 104% (active).
For `O=C(NCCOc1ccccc1)c1ccc2c(c1)OCO2`, the inhibition was 55.9% (active).
For `O=C(CNC(=O)c1ccc2c(c1)OCO2)N/N=C(Br)/C=C/c1ccccc1`, the inhibition was 80% (active).
With `O=C(COC(=O)/C=C/C(=O)N1CCN(c2ccccc2)CC1)NC(c1ccccc1)c1ccccc1` the inhibition was 76.2% (active).
With `Cc1[nH]nc2c1C(c1cccnc1)N(c1ccc(Br)cc1)C2=O` (centres undefined) the inhibition was 43.6% (active).
In the case of `CC1=C(C(=O)OCc2ccccc2)C(c2ccccc2Cl)NC(=O)N1CCCCCC(=O)O` (centres undefined), the inhibition is reported as 68.6% (active).
In the case of `Cc1c(/C=N/NC(=O)c2cccnc2)c2ccccc2n1Cc1ccccc1`, the inhibition is reported as 38.8% (active).
For `CN(Cc1ccc(Cl)s1)C(=O)CCl`, the inhibition was 99.8% (active).
In the case of `Nc1ccc(-c2nc3ccc(C(=O)O)cc3s2)cc1`, the inhibition is reported as 89.8% (active).
For `c1ccc(-c2csc3ncnc(NCC4COc5ccccc5O4)c23)cc1` (centres undefined), the inhibition was 75.2% (active).
With `Oc1ccc(Nc2ncnc3scc(-c4ccccc4)c23)cc1` the inhibition was 83.6% (active).
For `N#CC1=C(S)N(c2ccccc2)C(c2ccco2)NC1=O` (centres undefined), the inhibition was 68.4% (active).
For `COc1ccc(-c2nc3cc(C)ccn3c2NCc2ccc3c(c2)OCO3)cc1`, the inhibition was 48.5% (active).
